Test results: PubChem BioAssay (Tox21)
Where “and” joins values, the source holds several entries; their conditions need not be identical. Identical values can stand only once. Inconclusive results are not listed. Some structures have more than one record in an assay (separate samples or runs), and their calls can disagree. Calls of active or inactive are those of the source. The call rests on the fitted dose curve; in most records, active means well fitted curve in the direction sought with a large enough effect in the repeat runs; inconclusive means weak or mixed curves; inactive means no such curve, though single readings can be large; an effect the other way counts as inactive or inconclusive.

Key:
[1] = Human pregnane X receptor (PXR) small molecule agonists, qHTS cell viability counter screen (AID 1346977); further: nearly all actives have a fitted effect of over 50% in size; further: potency means the concentration at half of the fitted maximal effect
Outline: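 Same-well viability read: CellTiter-Fluor added after 23 hr compound exposure, fluorescence measured 1 hr later. Cells were PXR-Luc HepG2 seeded at 2,000/well in 5% charcoal-stripped FBS medium, rested 5 hr before dosing at 37 C.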

[2] = Caspase-3/7 induction in HepG2 cells by small molecules, qHTS assay (AID 1346978); further: nearly all actives have a fitted effect of over 15% in size
Outline: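 Wild-type HepG2 cells (2,000/well) were settled 5 h at 37 C, 5% CO2, then exposed to compounds in DMSO for 17 h. Caspase-3/7 activity was read by luminescence 30 min after adding Caspase-Glo 3/7 reagent at room temperature.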

[3] = Caspase-3/7 induction in CHO-K1 cells by small molecules, qHTS cell viability counter screen (AID 1346979); further: nearly all actives have a fitted effect of over 35% in size; further: potency means the concentration at half of the fitted maximal effect
Outline: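 Cytotoxicity counter screen: CellTiter-Fluor added to compound-treated wild-type CHO-K1 cells at 16 h (37C, 5% CO2), fluorescence measured 1 h later; same wells as caspase-3/7 measurement.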

[4] = Caspase-3/7 induction in HepG2 cells by small molecules, qHTS cell viability counter screen (AID 1346981); further: nearly all actives have a fitted effect of over 30% in size; further: potency means the concentration at half of the fitted maximal effect
Outline: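 Cell viability is measured as a cytotoxicity counter screen alongside the Caspase-Glo 3/7 readout in identical wells. Wild-type HepG2 cells are treated with test compounds for 16 hr at 37 C before CellTiter-Fluor addition and a 1-hr incubation.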

[5] = target: Nuclear receptor subfamily 1 group I member 2 (Homo sapiens) (UniProt O75469); experiment: Human pregnane X receptor (PXR) small molecule agonists, qHTS assay (AID 1346982); further: nearly all actives have a fitted effect of over 35% in size; further: potency means the concentration at half of the fitted maximal effect
Outline: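 Cells: HepG2 stably carrying PXR-Luc. Medium held 5% charcoal-stripped FBS. Compounds in DMSO added after 5 hr plating, incubated 24 hr, then luminescence quantified with ONE-Glo.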

[6] = target: Cytochrome P450 2D6 (Homo sapiens) (UniProt P10635); experiment: Cytochrome P450 Family 2 Subfamily D Member 6 (CYP2D6) small molecule antagonists: luciferase reporter qHTS assay (AID 1671196); further: nearly all actives have a fitted effect of over 50% in size; further: potency means the concentration at half of the fitted maximal effect
Outline: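 Enzyme and proluciferin substrate were first combined with test chemical for 10 min at room temperature. Adding NADPH regeneration solution started a 1 h reaction, stopped with luciferin detection reagent and read by luminescence 20 min later.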

[7] = target: Cytochrome P450 2C19 (Homo sapiens) (UniProt P33261); experiment: Cytochrome P450 Family 2 Subfamily C Member 19 (CYP2C19) small molecule antagonists: luciferase reporter qHTS assay (AID 1671197); further: nearly all actives have a fitted effect of over 65% in size; further: potency means the concentration at half of the fitted maximal effect
Outline: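 Inhibition of CYP2C19 was scored from loss of luminescence in a P450-Glo proluciferin substrate assay, NADPH-started and run 1 h at 37C, with ketoconazole as positive control.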

[8] = target: Cytochrome P450 2C9 (Homo sapiens) (UniProt P11712); experiment: Cytochrome P450 Family 2 Subfamily C Member 9 (CYP2C9) small molecule antagonists: luciferase reporter qHTS assay (AID 1671198); further: nearly all actives have a fitted effect of over 50% in size; further: potency means the concentration at half of the fitted maximal effect
Outline: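 CYP2C9 activity was measured with a P450-Glo proluciferin substrate. Enzyme–substrate mix was held with compound for 10 min at room temperature, then NADPH regeneration solution was added for 1 h at 37C. Luciferin product was read as luminescence.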

[9] = target: Voltage-gated inwardly rectifying potassium channel KCNH2 (Homo sapiens) (UniProt Q12809); experiment: Human Ether-a-go-go-Related Gene (hERG) channel small molecule antagonists: fluorescence cell-based qHTS assay (AID 1671200); further: nearly all actives have a fitted effect of over 50% in size; further: potency means the concentration at half of the fitted maximal effect
Outline: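 Thallium flux as potassium surrogate: FluxOR II dye loaded 1 h at room temperature into hERG-expressing U2OS cells, then stimulus buffer added after 10 min. Kinetic 480 nm excitation/540 nm emission read, 2 min.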

[10] = target: Cytochrome P450 3A4 (Homo sapiens) (UniProt P08684); experiment: Cytochrome P450 Family 3 Subfamily A Member 4 (CYP3A4) small molecule antagonists: luciferase reporter qHTS assay (AID 1671201); further: nearly all actives have a fitted effect of over 50% in size; further: potency means the concentration at half of the fitted maximal effect
Outline: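 Recombinant human CYP3A4 converts a proluciferin substrate to luciferin over 1 h at room temperature after NADPH regeneration solution is added (compound preincubated 10 min); detection reagent stops reaction, luminescence read 20 min later as relative units.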

[11] = target: Cytochrome P450 1A2 (Homo sapiens) (UniProt P05177); experiment: Cytochrome P450 Family 1 Subfamily A Member 2 (CYP1A2) small molecule antagonists: luciferase reporter qHTS assay (AID 1671199); further: nearly all actives have a fitted effect of over 50% in size; further: potency means the concentration at half of the fitted maximal effect
Outline: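 Compounds were incubated with CYP1A2 and a luminogenic proluciferin substrate for 10 min at room temperature before the reaction was started with NADPH regeneration solution. After 1 h, detection reagent was added and light output, proportional to CYP activity, was recorded.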

[12] = target: Nuclear receptor subfamily 1 group I member 2 (Rattus norvegicus) (UniProt Q9R1A7); experiment: Rat pregnane X receptor (rPXR) activation by small molecules, qHTS assay (AID 1346983); conditions: rPXR luciferase reporter cells, One-Glo luminescence, 24 h; stronger effect = higher value; further: nearly all actives have a fitted effect of over 20% in size
Outline: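 Cell-based rPXR luciferase reporter assay, 2,000 cells per well, rested 5hr at 37 C before compound addition in DMSO, then 24 hr at 37 C. One-Glo reagent was added and luminescence read after 30 min at room temperature.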
On the % scale 0 is the no-effect control and ±100 the full control effect.

Chain of Nuclear receptor subfamily 1 group I member 2 (Homo sapiens) (O75469 whole entry, looked up): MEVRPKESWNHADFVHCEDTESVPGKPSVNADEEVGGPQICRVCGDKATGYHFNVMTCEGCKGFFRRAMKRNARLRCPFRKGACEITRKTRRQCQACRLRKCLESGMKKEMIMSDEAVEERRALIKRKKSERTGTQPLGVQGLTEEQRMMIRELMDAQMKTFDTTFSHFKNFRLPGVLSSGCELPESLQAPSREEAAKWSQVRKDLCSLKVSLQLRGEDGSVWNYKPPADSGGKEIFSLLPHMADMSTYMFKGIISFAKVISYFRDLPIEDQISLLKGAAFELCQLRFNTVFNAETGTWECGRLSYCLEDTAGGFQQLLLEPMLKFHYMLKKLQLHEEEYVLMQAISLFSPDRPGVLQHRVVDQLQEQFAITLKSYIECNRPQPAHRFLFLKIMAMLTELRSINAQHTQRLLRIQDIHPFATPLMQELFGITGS
Chain of Voltage-gated inwardly rectifying potassium channel KCNH2 (Homo sapiens) (Q12809 whole entry, looked up): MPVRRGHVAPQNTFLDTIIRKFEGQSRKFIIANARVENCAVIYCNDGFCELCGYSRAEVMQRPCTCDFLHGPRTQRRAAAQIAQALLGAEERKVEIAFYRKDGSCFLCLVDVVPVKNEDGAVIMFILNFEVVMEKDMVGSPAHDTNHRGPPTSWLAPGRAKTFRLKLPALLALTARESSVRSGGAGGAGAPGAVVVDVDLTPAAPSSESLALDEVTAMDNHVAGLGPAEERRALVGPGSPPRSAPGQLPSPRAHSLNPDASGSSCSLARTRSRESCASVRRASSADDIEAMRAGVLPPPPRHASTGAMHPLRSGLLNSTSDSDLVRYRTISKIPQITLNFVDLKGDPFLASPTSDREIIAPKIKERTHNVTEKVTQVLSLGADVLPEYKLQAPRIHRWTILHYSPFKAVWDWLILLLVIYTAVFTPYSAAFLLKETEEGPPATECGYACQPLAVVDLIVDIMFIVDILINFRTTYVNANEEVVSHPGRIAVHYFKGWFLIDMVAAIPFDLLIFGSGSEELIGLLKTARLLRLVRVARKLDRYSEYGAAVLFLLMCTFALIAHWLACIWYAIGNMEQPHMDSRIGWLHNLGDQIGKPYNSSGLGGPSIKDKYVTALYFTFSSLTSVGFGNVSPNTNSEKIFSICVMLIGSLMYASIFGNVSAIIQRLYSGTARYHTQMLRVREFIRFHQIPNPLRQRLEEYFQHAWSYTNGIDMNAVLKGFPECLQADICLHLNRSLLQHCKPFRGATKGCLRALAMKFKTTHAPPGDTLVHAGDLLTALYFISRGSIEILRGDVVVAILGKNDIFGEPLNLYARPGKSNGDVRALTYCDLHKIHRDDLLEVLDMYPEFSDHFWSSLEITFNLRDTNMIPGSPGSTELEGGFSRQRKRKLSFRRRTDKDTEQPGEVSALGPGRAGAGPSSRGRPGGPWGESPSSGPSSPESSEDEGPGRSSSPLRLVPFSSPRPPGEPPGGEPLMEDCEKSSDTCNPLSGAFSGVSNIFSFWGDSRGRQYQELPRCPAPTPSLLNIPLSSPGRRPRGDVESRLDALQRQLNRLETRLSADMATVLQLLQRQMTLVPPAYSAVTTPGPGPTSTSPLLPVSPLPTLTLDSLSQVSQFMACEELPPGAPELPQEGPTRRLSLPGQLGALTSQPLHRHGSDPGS
Chain of Cytochrome P450 3A4 (Homo sapiens) (P08684 whole entry, looked up): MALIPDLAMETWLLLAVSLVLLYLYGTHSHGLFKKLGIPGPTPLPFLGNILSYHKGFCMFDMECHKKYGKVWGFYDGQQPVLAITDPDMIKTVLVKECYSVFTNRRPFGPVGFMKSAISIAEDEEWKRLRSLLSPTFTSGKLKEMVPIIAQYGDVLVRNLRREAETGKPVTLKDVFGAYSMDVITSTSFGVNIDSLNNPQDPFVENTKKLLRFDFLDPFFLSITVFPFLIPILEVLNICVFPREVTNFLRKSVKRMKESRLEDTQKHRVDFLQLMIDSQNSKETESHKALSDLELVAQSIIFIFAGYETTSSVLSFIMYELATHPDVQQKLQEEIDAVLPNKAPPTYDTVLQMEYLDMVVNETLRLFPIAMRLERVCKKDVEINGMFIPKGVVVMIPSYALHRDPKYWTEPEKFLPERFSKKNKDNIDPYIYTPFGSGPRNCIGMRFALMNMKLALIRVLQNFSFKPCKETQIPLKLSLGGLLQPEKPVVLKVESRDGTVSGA
Chain of Cytochrome P450 2C19 (Homo sapiens) (P33261 whole entry, looked up): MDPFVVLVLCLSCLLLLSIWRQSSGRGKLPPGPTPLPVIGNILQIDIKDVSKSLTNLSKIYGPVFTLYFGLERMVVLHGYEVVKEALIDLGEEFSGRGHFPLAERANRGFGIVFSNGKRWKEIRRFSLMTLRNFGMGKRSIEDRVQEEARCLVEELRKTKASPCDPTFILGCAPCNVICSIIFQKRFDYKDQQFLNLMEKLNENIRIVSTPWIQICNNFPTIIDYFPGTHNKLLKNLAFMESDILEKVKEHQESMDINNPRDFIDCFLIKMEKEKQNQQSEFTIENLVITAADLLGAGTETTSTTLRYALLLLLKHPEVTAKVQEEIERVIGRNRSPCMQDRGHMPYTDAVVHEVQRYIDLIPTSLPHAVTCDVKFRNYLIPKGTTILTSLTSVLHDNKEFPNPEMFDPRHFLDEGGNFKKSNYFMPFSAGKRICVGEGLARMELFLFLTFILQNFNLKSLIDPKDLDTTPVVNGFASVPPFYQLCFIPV
Chain of Cytochrome P450 2D6 (Homo sapiens) (P10635 whole entry, looked up): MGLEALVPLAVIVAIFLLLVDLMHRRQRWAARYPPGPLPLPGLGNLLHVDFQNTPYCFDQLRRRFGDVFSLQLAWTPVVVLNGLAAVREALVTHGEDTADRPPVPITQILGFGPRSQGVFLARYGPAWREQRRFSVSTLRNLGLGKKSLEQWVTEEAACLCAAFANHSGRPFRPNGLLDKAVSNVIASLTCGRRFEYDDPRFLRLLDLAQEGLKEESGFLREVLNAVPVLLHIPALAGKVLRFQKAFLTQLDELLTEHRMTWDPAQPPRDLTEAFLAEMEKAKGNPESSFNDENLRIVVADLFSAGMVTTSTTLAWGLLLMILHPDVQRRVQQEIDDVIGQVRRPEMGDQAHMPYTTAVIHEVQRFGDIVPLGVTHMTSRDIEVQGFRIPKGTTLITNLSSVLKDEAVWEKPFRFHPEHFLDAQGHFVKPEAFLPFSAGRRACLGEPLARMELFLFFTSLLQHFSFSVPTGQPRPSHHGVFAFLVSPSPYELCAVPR
Chain of Cytochrome P450 1A2 (Homo sapiens) (P05177 whole entry, looked up): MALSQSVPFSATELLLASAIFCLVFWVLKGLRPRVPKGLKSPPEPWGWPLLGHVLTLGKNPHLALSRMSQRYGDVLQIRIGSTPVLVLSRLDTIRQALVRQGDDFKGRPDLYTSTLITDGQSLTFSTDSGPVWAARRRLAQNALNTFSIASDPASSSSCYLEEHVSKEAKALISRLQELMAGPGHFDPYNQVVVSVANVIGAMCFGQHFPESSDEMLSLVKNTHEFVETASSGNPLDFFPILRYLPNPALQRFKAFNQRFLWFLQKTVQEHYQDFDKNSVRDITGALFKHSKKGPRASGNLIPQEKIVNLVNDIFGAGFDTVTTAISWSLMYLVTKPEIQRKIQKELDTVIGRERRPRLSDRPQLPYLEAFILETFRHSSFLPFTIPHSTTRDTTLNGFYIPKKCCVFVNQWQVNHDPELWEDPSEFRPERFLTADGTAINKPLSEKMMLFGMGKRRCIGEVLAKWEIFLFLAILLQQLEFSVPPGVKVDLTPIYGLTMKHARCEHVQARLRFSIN
Chain of Cytochrome P450 2C9 (Homo sapiens) (P11712 whole entry, looked up): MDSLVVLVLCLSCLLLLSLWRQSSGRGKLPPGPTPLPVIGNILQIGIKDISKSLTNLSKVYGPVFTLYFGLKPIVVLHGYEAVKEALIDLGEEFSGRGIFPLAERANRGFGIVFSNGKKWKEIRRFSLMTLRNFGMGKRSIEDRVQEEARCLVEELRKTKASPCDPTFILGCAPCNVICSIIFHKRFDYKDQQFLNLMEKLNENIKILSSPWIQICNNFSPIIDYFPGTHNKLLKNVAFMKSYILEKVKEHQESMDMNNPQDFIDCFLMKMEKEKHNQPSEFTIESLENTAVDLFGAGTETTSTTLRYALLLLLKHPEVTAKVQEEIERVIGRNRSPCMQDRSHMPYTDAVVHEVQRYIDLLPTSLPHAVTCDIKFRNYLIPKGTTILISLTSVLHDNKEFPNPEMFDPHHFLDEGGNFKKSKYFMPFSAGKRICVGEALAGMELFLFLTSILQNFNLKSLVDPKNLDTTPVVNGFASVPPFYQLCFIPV
Chain of Nuclear receptor subfamily 1 group I member 2 (Rattus norvegicus) (Q9R1A7 whole entry, looked up): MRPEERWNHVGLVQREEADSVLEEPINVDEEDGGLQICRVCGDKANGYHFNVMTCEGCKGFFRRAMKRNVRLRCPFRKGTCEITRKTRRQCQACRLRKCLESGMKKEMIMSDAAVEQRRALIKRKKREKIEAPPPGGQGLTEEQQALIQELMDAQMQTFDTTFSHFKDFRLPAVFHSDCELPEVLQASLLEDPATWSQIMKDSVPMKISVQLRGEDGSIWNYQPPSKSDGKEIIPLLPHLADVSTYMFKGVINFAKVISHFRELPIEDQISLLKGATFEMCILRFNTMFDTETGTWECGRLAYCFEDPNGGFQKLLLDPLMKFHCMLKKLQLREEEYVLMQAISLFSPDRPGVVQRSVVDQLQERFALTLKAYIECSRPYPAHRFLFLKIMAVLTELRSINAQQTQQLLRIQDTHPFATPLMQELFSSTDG

CO[Si](CCCNCCN)(OC)OC
13.9 µM (active) and inactive: Potency [5]
31.6 µM (active) and inactive: Potency [1]
5.53 µM (active) and inactive: Potency [3]
inactive: Potency [2] | Potency [6] | Potency [7] | Potency [8] | Potency [9] | Potency [10]
62 µM (active) and inactive: Potency [4]

CCCCCCCCC(=O)O
active: Potency [8] 61.3 µM and 79.6 µM | Potency [11] 38.6 µM
inactive: Potency [1] | Potency [2] | Potency [4] | Potency [5] | Potency [9] | Potency [10]
34.4 µM (active) and inactive: Potency [6]

CCCN(CCC)C(=O)SCC
inactive: Potency [1] | Potency [2] | Potency [3] | Potency [4] | Potency [5] | Potency [6] | Potency [7] | Potency [8] | Potency [11] | Potency [9] | Potency [10]

CC[N+](CC)(CC(=O)Nc1c(C)cccc1C)Cc1ccccc1
39.9 µM (active) and inactive: Potency [7]
11.2 nM (active) and inactive: Potency [6]
24.5 µM (active) and inactive: Potency [9]
inactive: Potency [1] | Potency [2] | Potency [3] | Potency [4] | Potency [11]

CC(C)c1ccc(C(C)C)cc1
inactive: Potency [1] | Potency [2] | Potency [3] | Potency [4] | Potency [5] | Potency [6] | Potency [7] | Potency [8] | Potency [9] | Potency [10]

OC[C@H]1O[C@@H](Oc2ccc(O)cc2)[C@H](O)[C@@H](O)[C@@H]1O
inactive: Potency [1] | Potency [2] | Potency [3] | Potency [4] | max activation [12] -0.143% | Potency [6] | Potency [7] | Potency [8] | Potency [9] | Potency [10]

Cc1nnc(NS(=O)(=O)c2ccc(N)cc2)s1
inactive: Potency [1] | Potency [2] | Potency [3] | Potency [4] | Potency [5] | Potency [6] | Potency [11] | Potency [9] | Potency [10]
active: Potency [7] 39.8 µM | Potency [8] 35.5 µM

COc1ccc(N)c(OC)c1
inactive: Potency [1] | Potency [2] | Potency [3] | Potency [4] | Potency [5] | Potency [9]
active: Potency [6] 1.53 µM and 17.8 µM | Potency [8] 15.3 µM and 35.6 µM | Potency [10] 3.84 µM and 11.3 µM

Cc1cc(C)c(O)c(C)c1
active: Potency [8] 35.6 µM and 79.6 µM | Potency [11] 35.6 µM and 28.3 µM
48.6 µM (active) and inactive: Potency [3]
inactive: Potency [1] | Potency [2] | Potency [4] | Potency [6] | Potency [9] | Potency [10]

Cc1ncc(CO)c(CO)c1O
inactive: Potency [1] | Potency [2] | Potency [3] | Potency [4] | Potency [5] | Potency [6] | Potency [9] | Potency [10]

C=CC(C)(C)C
inactive: Potency [1] | Potency [2] | Potency [3] | Potency [4] | Potency [6] | Potency [7] | Potency [8] | Potency [9] | Potency [10]
active: Potency [11] 44.8 µM

CCCCC(CC)COC(=O)c1ccc(C(=O)OCC(CC)CCCC)cc1 (stereo unspecified)
inactive: Potency [1] | Potency [2] | Potency [3] | Potency [4] | Potency [5] | Potency [6] | Potency [7] | Potency [8] | Potency [9] | Potency [10]

C=CC(=O)NCOCCCC
inactive: Potency [1] | Potency [2] | Potency [3] | Potency [4] | Potency [5] | Potency [8] | Potency [11] | Potency [9] | Potency [10]
active: Potency [7] 46.2 µM
16.4 µM (active) and inactive: Potency [6]
